A short description of experiment [1]: NCI Yeast Anticancer Drug Screen. Data for the rad50 strain (AID 155).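 Further: 0% = growth of vehicle-only cultures of the same strain.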 The settings on record: S. cerevisiae rad50 strain growth inhibition; at 50.0 µM; stronger effect = higher value. The procedure, abridged:
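Growth of the mutant yeast was measured after compound exposure and referenced to vehicle-treated cultures.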

Experiment [2] is described as follows: NCI Yeast Anticancer Drug Screen. Data for the mec2-1 strain (AID 157). Particulars: S. cerevisiae mec2-1 strain, stronger effect = higher value. The procedure, abridged:
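Using mec2-1 yeast: add compound, measure growth, express inhibition versus vehicle-treated cultures.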

Experiment [3] in a line: NCI Yeast Anticancer Drug Screen. Data for the sgs1 mgt1 strain (AID 161).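 Further: 0% = growth of cultures given vehicle only.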 Particulars: S. cerevisiae sgs1 mgt1 strain, stronger effect = higher value. The procedure, abridged: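 This yeast growth screen uses a strain with defined DNA-repair lesions; compound-treated growth is compared with vehicle-treated growth.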
Experiment [4] in a line: NCI Yeast Anticancer Drug Screen. Data for the cln2 rad14 strain (AID 165).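 Further: 0% = growth equal to vehicle treated cultures.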 The settings on record: S. cerevisiae cln2 rad14 strain, stronger effect = higher value. Summed up: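 Yeast strain cln2 rad14, bearing defects in cell cycle control and DNA repair, serves as the test system; values reflect growth inhibition compared with vehicle.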
Experiment [5] can be described thus: NCI Yeast Anticancer Drug Screen. Data for the bub3 strain (AID 167). The settings on record: S. cerevisiae bub3 mutant strain, stronger effect = higher value. The procedure, abridged: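 Whole-cell yeast assay. The mutant strain was incubated with compounds, and growth inhibition was determined by comparison with vehicle-treated cells.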
The nature of experiment [6]: NCI Yeast Anticancer Drug Screen. Data for the mlh1 rad18 strain (AID 175). Particulars: S. cerevisiae mlh1 rad18 strain growth inhibition, stronger effect = higher value. The procedure, abridged: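 Steps: expose repair-defective yeast to compound; measure growth; express inhibition against vehicle-treated controls.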
The mark [7] stands for this setting: at 5.0 µM (retest, dose inferred, filed as 0.5).
Setting [8] is: at 50.0 µM (retest, dose inferred, filed as 5.0).

Where “and” joins values, the source holds several entries; their conditions need not be identical. Equal entries are not always repeated. This is part of a sample that, as a whole, favours compounds with a hit. Of some 79,000 tested, about 15% had one in any assay. Some compounds were tested as several samples or in several runs, with calls that do not always agree. Calls of active or inactive are those of the source. No stated cut-off is given here; in the data, active means growth inhibition above about 70%; inactive means the rest.

Regarding `CCC(N)C(=O)O` (stereo unspecified), the growth inhibition in experiment [1] is -0.4% (inactive) and 5.25% (inactive); in experiment [2] (at 50.0 µM) it was -31.6% (inactive) and 6.85% (inactive); in experiment [3] (at 50.0 µM), 1.75% (inactive) and -11.3% (inactive); in experiment [4] (at 50.0 µM), 8.55% (inactive) and 9.4% (inactive); in experiment [5] (at 50.0 µM) it was -9.75% (inactive) and -14.9% (inactive); in experiment [6] (at 50.0 µM), -10.8% (inactive) and -0.8% (inactive).
Turning to `OCC1OCOC2C(CO)OCOC12` (stereo unspecified), the growth inhibition was -9.2% (inactive) and -8.3% (inactive) in experiment [1]; -21.4% (inactive) and -3.75% (inactive) in experiment [2] (at 50.0 µM); -9.95% (inactive) and 15.6% (inactive) in experiment [3] (at 50.0 µM); 0.65% (inactive) and -36.2% (inactive) in experiment [4] (at 50.0 µM); -13.8% (inactive) and -4.7% (inactive) in experiment [5] (at 50.0 µM); -4.7% (inactive) and -3.1% (inactive) in experiment [6] (at 50.0 µM).
For `CC(=O)OC1COC(N2CCc3ccccc32)C(OC(C)=O)C1OC(C)=O` (stereo unspecified), the growth inhibition in experiment [2] (at 50.0 µM) is -2.95% (inactive) and -28% (inactive); in experiment [3] (at 50.0 µM), -33% (inactive) and -34.4% (inactive); in experiment [4] (at 50.0 µM), -6.75% (inactive) and -2.5% (inactive); in experiment [5] (at 50.0 µM) it was -27.7% (inactive) and -17.9% (inactive); in experiment [6] (at 50.0 µM), -25.2% (inactive) and -33.2% (inactive).
For `O=c1oc2c(O)c(O)cc3c(=O)oc4c(O)c(O)cc1c4c23`, the growth inhibition is 25.8% (inactive) and 6.65% (inactive) in experiment [1]; 18.6% (inactive) and -20.1% (inactive) in experiment [2] (at 50.0 µM); 34.7% (inactive) and -10.7% (inactive) in experiment [3] (at 50.0 µM); 19% (inactive) and -8.75% (inactive) in experiment [4] (at 50.0 µM); 29% (inactive) and -35.9% (inactive) in experiment [5] (at 50.0 µM); -8.1% (inactive) and -19.1% (inactive) in experiment [6] (at 50.0 µM).
Take `O=c1c(O)c(-c2ccc(O)c(O)c2)oc2cc(O)ccc12`: the growth inhibition in experiment [1] was -15.2% (inactive) and -57% (inactive); in experiment [2] (at 50.0 µM) it was -14.6% (inactive) and -40.4% (inactive); in experiment [3] (at 50.0 µM), -3.25% (inactive) and -24.9% (inactive); in experiment [4] (at 50.0 µM), 0.2% (inactive) and -25% (inactive); in experiment [5] (at 50.0 µM), -15.1% (inactive) and -48.1% (inactive); in experiment [6] (at 50.0 µM), -3.7% (inactive) and -37.3% (inactive).
On to `CCCCc1c(C#N)c(=O)n2c(N)c(C(=O)OCC)cnc2c1SC`, for which the growth inhibition in experiment [1] is -8.45% (inactive) and 11.1% (inactive); in experiment [2] (at 50.0 µM), -3.4% (inactive) and 14.9% (inactive); in experiment [3] (at 50.0 µM) it was 8.3% (inactive) and -12.1% (inactive); in experiment [4] (at 50.0 µM) it was -7.6% (inactive) and -34% (inactive); in experiment [5] (at 50.0 µM) it was 5.65% (inactive) and -7.9% (inactive); in experiment [6] (at 50.0 µM) it was 9.15% (inactive) and -5.05% (inactive).
As to `C[N+](C)(C)c1ncnc2c1ncn2C1CC(O)C(CO)O1` (stereo unspecified), the growth inhibition in experiment [1] is 21.2% (inactive) and -23.1% (inactive); in experiment [2] (at 50.0 µM) it was 8.45% (inactive) and 7% (inactive); in experiment [3] (at 50.0 µM) it was 15.7% (inactive) and -2.85% (inactive); in experiment [4] (at 50.0 µM), 3.1% (inactive) and -6.45% (inactive); in experiment [6] (at 50.0 µM), 7.55% (inactive) and 8.6% (inactive).
With `Cn1cc(NC(=O)c2cc(NC(=O)c3cc(NC=O)cn3C)cn2C)cc1C(=O)NCCC(=N)N`, the growth inhibition was 5.1% (inactive) and 89.8% (active) in experiment [1]; 6.75% (inactive) and 91.5% (active) in experiment [2] (at 50.0 µM); -2.2% (inactive) and 91.7% (active) in experiment [3] (at 50.0 µM); 22.9% (inactive) and 88.5% (active) in experiment [4] (at 50.0 µM); -1.75% (inactive) and 91.3% (active) in experiment [5] (at 50.0 µM); 12.9% (inactive) and 90% (active) in experiment [6] (at 50.0 µM).
In the case of `c1ccc(CSSCc2ccccc2)cc1`, the growth inhibition in experiment [2] (at 50.0 µM) was -0.35% (inactive) and -3.15% (inactive); in experiment [3] (at 50.0 µM), 3% (inactive) and 1.85% (inactive); in experiment [4] (at 50.0 µM) it was -5.5% (inactive) and -8.2% (inactive); in experiment [5] (at 50.0 µM), 4.9% (inactive) and -9.9% (inactive); in experiment [6] (at 50.0 µM), 15.3% (inactive) and -14.1% (inactive).
As to `Nc1nc(-c2ccccc2)nc(N)c1N=O`, the growth inhibition in experiment [2] (setting [7]) was 63% (inactive); in experiment [2] (setting [8]), 98% (active); in experiment [2] (at 50.0 µM) it was 89.5% (active); in experiment [3] (setting [7]), 50% (inactive); in experiment [3] (setting [8]), 99% (active); in experiment [3] (at 50.0 µM), 91.5% (active). Also, the growth inhibition is 52% (inactive) in experiment [4] (setting [7]); 100% (active) in experiment [4] (setting [8]); 77% (active) in experiment [4] (at 50.0 µM); 82% (active) in experiment [5] (setting [7]); 97% (active) in experiment [5] (setting [8]); 89.2% (active) in experiment [5] (at 50.0 µM). Moreover, the growth inhibition is 49% (inactive) in experiment [6] (setting [7]), 67% (inactive) in experiment [6] (setting [8]) and 88.5% (active) in experiment [6] (at 50.0 µM).
As to `O=C(c1ccc(O)c(Br)c1)c1ccc(O)c(Br)c1`, the growth inhibition in experiment [2] (setting [7]) is 76% (active); in experiment [2] (setting [8]) it was 99% (active); in experiment [2] (at 50.0 µM), 76% (active); in experiment [3] (setting [7]) it was 44% (inactive); in experiment [3] (setting [8]), 99% (active); in experiment [3] (at 50.0 µM) it was 64.4% (inactive). Further, the growth inhibition was 83% (active) in experiment [4] (setting [7]); 99% (active) in experiment [4] (setting [8]); 43.5% (inactive) in experiment [4] (at 50.0 µM); 83% (active) in experiment [5] (setting [7]); 99% (active) in experiment [5] (setting [8]); 82.7% (active) in experiment [5] (at 50.0 µM). The values for the growth inhibition in experiment [6] (setting [7]), in experiment [6] (setting [8]) and in experiment [6] (at 50.0 µM) were 76% (active), 99% (active) and 88% (active), respectively.

Values taken from PubChem BioAssay (NCI).
